Results: PubChem BioAssay (NCI)
Compounds without any hit were thinned out: in the full panel of roughly 79,000, 15% have a hit. Values without a mark were called inactive. Calls of active or inactive are those of the source. Cut-off read from the data, not from the text of the source: active = growth inhibition above about 70%; inactive = the rest.

Tests used:
[1] = NCI Yeast Anticancer Drug Screen. Data for the rad50 strain (AID 155);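 note: 0% = growth of vehicle-only cultures of the same strain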; conditions: S. cerevisiae rad50 strain growth inhibition, active compounds read high
Outline: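 Inhibition values express reduced yeast growth in compound-treated cultures relative to vehicle-treated controls.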

[2] = NCI Yeast Anticancer Drug Screen. Data for the mec2-1 strain (AID 157); conditions: S. cerevisiae mec2-1 strain, active compounds read high
Outline: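 Strain: mec2-1 (DNA repair/cell cycle alteration). Compound exposure, then growth measured; inhibition expressed relative to vehicle.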

[3] = NCI Yeast Anticancer Drug Screen. Data for the sgs1 mgt1 strain (AID 161);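 note: 0% = growth of cultures given vehicle only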; conditions: S. cerevisiae sgs1 mgt1 strain, active compounds read high
Outline: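 Read-out: growth inhibition vs vehicle controls. Cells: mutant yeast strain deficient in DNA damage repair.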

[4] = NCI Yeast Anticancer Drug Screen. Data for the cln2 rad14 strain (AID 165);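 note: 0% = growth equal to vehicle treated cultures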; conditions: S. cerevisiae cln2 rad14 strain, active compounds read high
Outline: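 Compounds are applied to the cln2 rad14 yeast strain, and growth is then compared with that of vehicle-treated cultures to give inhibition.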

[5] = NCI Yeast Anticancer Drug Screen. Data for the bub3 strain (AID 167); conditions: S. cerevisiae bub3 mutant strain, active compounds read high
Outline: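 Steps: expose the mutant yeast strain to compound; grow alongside vehicle-treated cultures; measure growth; express inhibition against the vehicle cultures.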

[6] = NCI Yeast Anticancer Drug Screen. Data for the mlh1 rad18 strain (AID 175); conditions: S. cerevisiae mlh1 rad18 strain growth inhibition, active compounds read high
Outline: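 Read-out is yeast growth inhibition, calculated against vehicle-only controls. The compound was applied to a strain engineered with DNA damage repair alterations.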

[7] = at 5.0 µM (retest, dose inferred, filed as 0.5)
[8] = at 50.0 µM (retest, dose inferred, filed as 5.0)

Compound | growth inhibition [1, 7] | growth inhibition [1, 8] | growth inhibition ([1]; at 50.0 µM) | growth inhibition [2, 7] | growth inhibition [2, 8] | growth inhibition ([2]; at 50.0 µM) | growth inhibition [3, 7] | growth inhibition [3, 8] | growth inhibition ([3]; at 50.0 µM) | growth inhibition [4, 7] [%] | growth inhibition [4, 8] | growth inhibition ([4]; at 50.0 µM) | growth inhibition [5, 7] | growth inhibition [5, 8] | growth inhibition ([5]; at 50.0 µM) | growth inhibition [6, 7] | growth inhibition [6, 8] | growth inhibition ([6]; at 50.0 µM)
Nc1ccc(Cc2ccc(N)cc2[N+](=O)[O-])c([N+](=O)[O-])c1 | 1% | 0% | 14.6% | 5% | 7% | 25.9% | 6% | 74% (active) | 66.8% | 5 | 31% | 39% | -4% | -3% | 35.4% | -6% | -2% | -18.9%
CCC1CCC(CC)C1=O (configuration not stated) | 1% | 5% | 94.2% (active) | -2% | -1% | 93.9% (active) | 0% | 3% | 51.6% | -2 | 3% | 36.5% | 2% | 4% | 97.4% (active) | -2% | 7% | 43.2%
CC(C)(C)c1ccc(O)c(C2CCCCC2)c1 | 5% | 99% (active) | 99.3% (active) | -3% | 100% (active) | 99.7% (active) | -1% | 99% (active) | 99.5% (active) | -3 | 99% (active) | 99.5% (active) | 2% | 99% (active) | 96.4% (active) | -1% | 100% (active) | 99% (active)
O=C1CCSC(=S)N1c1ccc(N=Nc2ccccc2)cc1 | 57% | 94% (active) | 75.4% (active) | 9% | 91% (active) | 97.6% (active) | 20% | 94% (active) | 97.2% (active) | 11 | 13% | 84% (active) | 0% | 4% | 93.5% (active) | 18% | 94% (active) | 94.5% (active)
Cn1cc(NC(=O)c2cc(NC(=O)CCCCCCCCC(=O)Nc3cc(C(=O)Nc4cc(C(=O)NCCC(N)N)n(C)c4)n(C)c3)cn2C)cc1C(=O)NCCC(=N)N | 83% (active) | 98% (active) | 89.8% (active) | 87% (active) | 98% (active) | 90.8% (active) | 80% (active) | 99% (active) | 91.5% (active) | 45 | 95% (active) | 88% (active) | 86% (active) | 98% (active) | 91.5% (active) | 88% (active) | 97% (active) | 90% (active)
CC1=NN(C(=O)c2ccc(Cl)cc2)C(=O)C1N=Nc1ccc(S(=O)(=O)Nc2ncccn2)cc1 (configuration not stated) | 61% | 93% (active) | 55.7% | 4% | 51% | 13.2% | 11% | 8% | 10.8% | -6 | 2% | 19.4% | -2% | -8% | -6.7% | 6% | 20% | 17.4%
CCOC(=O)C(CCSC)C(=O)OCC | -1% | -2% | 11% | 2% | 2% | 12.8% | 4% | -2% | -0.15% | 1 | -1% | 76.1% (active) | -3% | 3% | -2.4% | -3% | -4% | 2.35%
O=C1CCCCCC1Cc1cc(O)c(CC2CCCCCC2=O)cc1O (configuration not stated) | 10% | 54% | 91.8% (active) | 8% | 34% | 80.2% (active) | 12% | 82% (active) | 86.5% (active) | -6 | 32% | 11.2% | -3% | 33% | 64.2% | 8% | 88% (active) | 35.2%
O=[N+]([O-])c1ccc(N/N=C/COCCO)c([N+](=O)[O-])c1 | 2% | 20% | 37.4% | 9% | 11% | 11.8% | 0% | 62% | 23.1% | 4 | 2% | -24.2% | -1% | 14% | 73.6% (active) | 1% | 8% | 62%
